Records with an inconclusive call do not appear. Active and inactive are the calls of the source. Calls follow the shape of the dose curve; as a rule, active = well fitted inhibition curve with a large enough effect; inconclusive = small, poorly fitted or top-dose-only effect; inactive = flat fitted curve, though single readings scatter.
Legend:
[1] = target: Glutathione peroxidase 1 (Homo sapiens) (UniProt P07203); experiment: Primary qHTS Assay for Inhibitors of Recombinant Selenoprotein Glutathione Peroxidase 1 (GPX1) (AID 1845191); also: % is scaled to controls: 0 for no effect and ±100 for the full control effect; nearly all actives have a fitted effect of over 65% in size
Outline: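 Recombinant GPX1 (10 nM final) was preincubated with compound for 30 min at room temperature, then reacted with 1 mM GSH, 0.5 mM CHP, 0.5 mM NADPH and 100 nM glutathione reductase; NADPH fluorescence (340/450 nm) was read at 0 and 15 min.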

[2] = qHTS profiling for inhibitors of Plasmodium falciparum proliferation (AID 504749); also: potency is read from the fitted curve at half-maximal effect;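 as to activity, negative = inhibition: 0% = DMSO vehicle and full inhibition = artemisinin control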; as to all read-outs here: nearly all actives have a fitted effect of over 60% in size; conditions: P. falciparum in erythrocytes, SYBR Green DNA, 72 h; for activity, negative = inhibition: at 28.7 µM (top of the series)
Outline: (§1)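 P. falciparum-infected erythrocytes (0.3% parasitemia, 2.5% hematocrit final) were exposed to compounds for 72 h at 37 C in 5% CO2, then lysed with SYBR Green buffer overnight at room temperature; parasite DNA fluorescence was normalized to artemisinin and DMSO controls.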

3D7 = experiment: as above; conditions: P. falciparum in erythrocytes, SYBR Green DNA, 72 h; series mostly up to 28.7 µM
Outline: as §1

7G8 = experiment: as above; conditions: P. falciparum in erythrocytes, SYBR Green DNA, 72 h; series mostly up to 28.7 µM
Outline: as §1

[3] = target: Phospholipid hydroperoxide glutathione peroxidase GPX4 (Homo sapiens) (UniProt P36969); experiment: Primary qHTS Assay for Inhibitors of Recombinant Selenoprotein Glutathione Peroxidase 4 (GPX4) (AID 1845192); also: nearly all actives have a fitted effect of over 65% in size; also: potency is read from the fitted curve at half-maximal effect
Outline: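 GR-coupled readout: 100 nM GR, 1 mM GSH, 0.5 mM NADPH; NADPH fluorescence (ex 340/em 450 nm) read at t=0 and after 15 min RT. GPX4 200 nM, preincubated 30 min with compound; substrate 0.5 mM CHP.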

Sequence of Glutathione peroxidase 1 (Homo sapiens) (P07203 whole entry, looked up): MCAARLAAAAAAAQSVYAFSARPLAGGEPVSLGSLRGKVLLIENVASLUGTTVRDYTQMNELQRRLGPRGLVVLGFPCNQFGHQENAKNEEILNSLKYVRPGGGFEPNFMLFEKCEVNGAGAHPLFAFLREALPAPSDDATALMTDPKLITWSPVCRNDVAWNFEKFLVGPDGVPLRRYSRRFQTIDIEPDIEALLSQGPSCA
Sequence of Phospholipid hydroperoxide glutathione peroxidase GPX4 (Homo sapiens) (P36969 whole entry, looked up): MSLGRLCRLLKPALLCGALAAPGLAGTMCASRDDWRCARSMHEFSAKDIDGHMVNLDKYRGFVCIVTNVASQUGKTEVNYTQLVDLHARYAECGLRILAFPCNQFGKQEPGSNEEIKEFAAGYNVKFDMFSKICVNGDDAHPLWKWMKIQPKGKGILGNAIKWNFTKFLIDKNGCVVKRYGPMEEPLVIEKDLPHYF

CN(C)C=Nc1c(I)cc(I)c(CCC(=O)O)c1I
inactive: Potency [1] | activity, negative = inhibition ([2]; parasite line A) 0.723% | activity, negative = inhibition ([2]; parasite line B) 1.95% | Potency (3D7) | Potency (7G8)

NC(=O)CC[C@@H]1NC(=O)[C@H](Cc2ccccc2)NC(=O)[C@H](Cc2ccc(O)cc2)NC(=O)[C@@H](N)CSSC[C@@H](C(=O)N2CCC[C@H]2C(=O)N[C@@H](CCCN=C(N)N)C(=O)NCC(N)=O)NC(=O)[C@H](CC(N)=O)NC1=O
inactive: activity, negative = inhibition ([2]; parasite line A) 1.66% | activity, negative = inhibition ([2]; parasite line B) -0.62% | Potency (3D7)

CC(C)C1=CC2=CC[C@@H]3[C@](C)(CCC[C@@]3(C)C(=O)O)[C@H]2CC1
inactive: activity, negative = inhibition ([2]; parasite line A) -4.25% | activity, negative = inhibition ([2]; parasite line B) -11.9% | Potency (3D7)

CCCc1nc(C(C)(C)O)c(C(=O)OCc2oc(=O)oc2C)n1Cc1ccc(-c2ccccc2-c2nn[nH]n2)cc1
inactive: Potency [1] | activity, negative = inhibition ([2]; parasite line A) -15.7% | activity, negative = inhibition ([2]; parasite line B) -20.3% | Potency (3D7) | Potency (7G8)

CC(C)(C)CC(C)(C)c1ccc(OCCO)cc1
inactive: activity, negative = inhibition ([2]; parasite line A) -21% | activity, negative = inhibition ([2]; parasite line B) -13.8% | Potency (3D7)

Oc1ccc(Cl)c2c1CCC2
inactive: activity, negative = inhibition ([2]; parasite line A) 6.7% | activity, negative = inhibition ([2]; parasite line B) 4.51% | Potency (3D7)

CSc1nc2cc(Oc3cccc(Cl)c3Cl)c(Cl)cc2[nH]1
inactive: Potency [1]
active: Potency ([2]; parasite line A) 3.98 µM | Potency ([2]; parasite line B) 11.2 µM | Potency (7G8) 8.91 µM

CO/N=C(/C(=O)N[C@@H]1C(=O)N2C(C(=O)O)=C(COC(N)=O)CS[C@H]12)c1ccco1
inactive: activity, negative = inhibition ([2]; parasite line A) 6.01% | activity, negative = inhibition ([2]; parasite line B) 2.26% | Potency (3D7)

F[Si-2](F)(F)(F)(F)F
inactive: activity, negative = inhibition ([2]; parasite line A) 3.4% | activity, negative = inhibition ([2]; parasite line B) 19.2% | Potency (3D7) | Potency (7G8)

C=CCCCCCCCCC(=O)OC
inactive: activity, negative = inhibition ([2]; parasite line A) -4.4% | activity, negative = inhibition ([2]; parasite line B) 10.1% | Potency (3D7)

CC(C)OC(=O)Nc1ccc2nc(-c3cscn3)[nH]c2c1
inactive: activity, negative = inhibition ([2]; parasite line A) 1.15% | activity, negative = inhibition ([2]; parasite line B) -9.28% | Potency (3D7)

O=S(=O)(O)CCCS(=O)(=O)O
inactive: Potency [1] | activity, negative = inhibition ([2]; parasite line A) -6.14% | activity, negative = inhibition ([2]; parasite line B) 2.06% | Potency (3D7) | Potency (7G8)

S=C1SCN(Cc2ccccc2)CN1Cc1ccccc1
active: Potency [3] 15.8 µM
inactive: activity, negative = inhibition ([2]; parasite line A) -6.7% | Potency (3D7) | Potency (7G8)

COc1ccccc1N1CCN(CCCC(=O)c2ccc(F)cc2)CC1
inactive: activity, negative = inhibition ([2]; parasite line A) -16.2% | activity, negative = inhibition ([2]; parasite line B) 9.5% | Potency (3D7)

COC(=O)[C@@H](N)CS
active: Potency [3] 10 µM
inactive: activity, negative = inhibition ([2]; parasite line A) -8.41% | activity, negative = inhibition ([2]; parasite line B) 10.4% | Potency (7G8)

CC[C@H]1OC(=O)C[C@@H](O)[C@H](C)[C@@H](O[C@@H]2O[C@H](C)[C@@H](O[C@H]3C[C@@](C)(O)[C@@H](O)[C@H](C)O3)[C@H](N(C)C)[C@H]2O)[C@@H](CC=O)C[C@@H](C)C(=O)/C=C/C(C)=C/[C@@H]1CO[C@@H]1O[C@H](C)[C@@H](O)[C@@H](OC)[C@H]1OC
inactive: Potency [3]

O=C(O)c1cc(O)c2c(c1)[C@H]([C@H]1c3cc(C(=O)O)cc(O)c3C(=O)c3c(O[C@@H]4O[C@H](CO)[C@@H](O)[C@H](O)[C@H]4O)cccc31)c1cccc(O[C@@H]3O[C@H](CO)[C@@H](O)[C@H](O)[C@H]3O)c1C2=O
active: Potency [3] 1.12 µM

Cc1cc(C(=O)NCCc2ccc(S(=O)(=O)NC(=O)NN3CCCCCC3)cc2)no1
inactive: activity, negative = inhibition ([2]; parasite line A) 7.09% | activity, negative = inhibition ([2]; parasite line B) 6.94% | Potency (3D7) | Potency (7G8)

CCN(CC)CCCC(C)Nc1cc(/C=C/c2ccccc2Cl)nc2cc(Cl)ccc12 (stereo not drawn)
active: Potency ([2]; parasite line A) 1.78 µM | Potency ([2]; parasite line B) 2 µM | Potency (3D7) 1.41 µM | Potency (7G8) 0.794 µM

CO/N=C(\C(=O)N[C@@H]1C(=O)N2C(C(=O)[O-])=C(C[n+]3cccc4c3CCC4)CS[C@H]12)c1csc(N)n1
inactive: activity, negative = inhibition ([2]; parasite line A) 12.2% | activity, negative = inhibition ([2]; parasite line B) 2.56% | Potency (3D7) | Potency (7G8)

O=C(O)CCCC/C=C(\c1ccccc1)c1cccnc1
inactive: activity, negative = inhibition ([2]; parasite line A) 3.33% | activity, negative = inhibition ([2]; parasite line B) 8.41% | Potency (3D7) | Potency (7G8)

O=C(CCCN1CCN2CCCC2C1)c1ccc(F)cc1 (stereo not drawn)
inactive: activity, negative = inhibition ([2]; parasite line A) 12% | activity, negative = inhibition ([2]; parasite line B) 7.07% | Potency (3D7)

CCOC(=O)C1=C(COCCN)NC(C)=C(C(=O)OC)C1c1ccccc1Cl (stereo not drawn)
active: Potency (7G8) 11.2 µM
inactive: Potency [1] | activity, negative = inhibition ([2]; parasite line A) -0.523% | activity, negative = inhibition ([2]; parasite line B) -8.98% | Potency (3D7)

O=C(OC[C@H]1O[C@@H](OC(=O)c2cc(O)c(O)c(OC(=O)c3cc(O)c(O)c(O)c3)c2)[C@H](OC(=O)c2cc(O)c(O)c(OC(=O)c3cc(O)c(O)c(O)c3)c2)[C@@H](OC(=O)c2cc(O)c(O)c(OC(=O)c3cc(O)c(O)c(O)c3)c2)[C@@H]1OC(=O)c1cc(O)c(O)c(OC(=O)c2cc(O)c(O)c(O)c2)c1)c1cc(O)c(O)c(OC(=O)c2cc(O)c(O)c(O)c2)c1
active: Potency [3] 4.47 µM

CC1CCC(NC(=O)N(CCCl)N=O)CC1 (stereo not drawn)
inactive: activity, negative = inhibition ([2]; parasite line A) 9.36% | activity, negative = inhibition ([2]; parasite line B) 3.89% | Potency (3D7)

CN1C(C(=O)Nc2ccccn2)C(=O)c2sc(Cl)cc2S1(=O)=O (stereo not drawn)
inactive: activity, negative = inhibition ([2]; parasite line A) 8.71% | activity, negative = inhibition ([2]; parasite line B) -14.1% | Potency (3D7)

CCOC(=O)Cc1ccc(-c2ccccc2)cc1
inactive: Potency [1] | activity, negative = inhibition ([2]; parasite line A) 8.04% | Potency (3D7) | Potency (7G8)

Cc1cc(C)c(NC(=O)C[C@H](CC(=O)O)c2cccc3ccccc23)c(C(=O)N2CCC3(CCCC3)CC2)c1
inactive: activity, negative = inhibition ([2]; parasite line A) 4.74% | activity, negative = inhibition ([2]; parasite line B) -1.81% | Potency (3D7)

O=C(O)CC/C=C\CC[C@@H]1[C@@H](N2CCCCC2)[C@@H](O)C[C@@H]1OCc1ccc(-c2ccccc2)cc1
inactive: activity, negative = inhibition ([2]; parasite line A) 6.82% | activity, negative = inhibition ([2]; parasite line B) 1.98% | Potency (3D7)

O=C(O)CCC/C=C\C[C@@H]1[C@@H](/C=C/[C@@H](O)COc2cccc(C(F)(F)F)c2)[C@H](O)C[C@@H]1O
inactive: activity, negative = inhibition ([2]; parasite line A) -5.12% | activity, negative = inhibition ([2]; parasite line B) -7.34% | Potency (3D7)

O=C1CCC(c2ccccc2)(C2CCN(Cc3ccccc3)CC2)C(=O)N1 (stereo not drawn)
inactive: activity, negative = inhibition ([2]; parasite line A) 7.2% | activity, negative = inhibition ([2]; parasite line B) 9.21% | Potency (3D7)

CCOC(=O)[C@@H](N)CS
active: Potency [3] 14.1 µM
inactive: activity, negative = inhibition ([2]; parasite line A) -7.81% | activity, negative = inhibition ([2]; parasite line B) 16.4% | Potency (3D7) | Potency (7G8)

Cc1ncc[nH]1
inactive: activity, negative = inhibition ([2]; parasite line A) 1.23% | activity, negative = inhibition ([2]; parasite line B) 14.4% | Potency (3D7) | Potency (7G8)

CCCCC(CC)COS(=O)(=O)O (stereo not drawn)
inactive: activity, negative = inhibition ([2]; parasite line A) 12.8% | activity, negative = inhibition ([2]; parasite line B) 12.3% | Potency (3D7) | Potency (7G8)

CCOC(=S)SSC(=S)OCC
inactive: activity, negative = inhibition ([2]; parasite line A) 12.6% | activity, negative = inhibition ([2]; parasite line B) -0.533% | Potency (3D7) | Potency (7G8)

O=C1c2ccccc2C(=O)C1c1ccc(F)cc1
inactive: activity, negative = inhibition ([2]; parasite line A) -6.63% | activity, negative = inhibition ([2]; parasite line B) 2.77% | Potency (3D7) | Potency (7G8)

O=C(O)COc1ccccc1/C=N/NC(=O)c1ccncc1
inactive: activity, negative = inhibition ([2]; parasite line A) 7.51% | activity, negative = inhibition ([2]; parasite line B) 0.92% | Potency (3D7) | Potency (7G8)

Cc1ccc(S(=O)(=O)NCl)cc1
inactive: activity, negative = inhibition ([2]; parasite line A) -0.743% | activity, negative = inhibition ([2]; parasite line B) 4.28% | Potency (3D7) | Potency (7G8)

OCC(O)CO
inactive: activity, negative = inhibition ([2]; parasite line A) 7.74% | activity, negative = inhibition ([2]; parasite line B) 7.55% | Potency (3D7) | Potency (7G8)

O=C(O)[C@H]1CN(C/C=C/P(=O)(O)O)CCN1
inactive: activity, negative = inhibition ([2]; parasite line A) 5.03% | activity, negative = inhibition ([2]; parasite line B) 6.62% | Potency (3D7) | Potency (7G8)

O=C(O)c1ccc(OCCn2ccnc2)cc1
inactive: activity, negative = inhibition ([2]; parasite line A) 13.9% | activity, negative = inhibition ([2]; parasite line B) 6.25% | Potency (3D7) | Potency (7G8)

NCC(O)CC(=O)O (stereo not drawn)
inactive: activity, negative = inhibition ([2]; parasite line A) 13% | activity, negative = inhibition ([2]; parasite line B) 3.91% | Potency (3D7) | Potency (7G8)

CCCCCCCCCCCCCCCCCC(=O)OC[C@@H](O)[C@H]1OC[C@H](O)[C@H]1O
inactive: activity, negative = inhibition ([2]; parasite line A) -5.9% | activity, negative = inhibition ([2]; parasite line B) -8.53% | Potency (3D7) | Potency (7G8)

— PubChem BioAssay (NCATS)
